Screening data (PubChem)
An excerpt weighted towards active compounds, which were near 1.8% of everything screened.
LYPLA1 inh = LYPLA1 (human) inhibition in PME1 counter-screen; O75608; recombinant LYPLA1, FP-Rh probe fluorescence polarization; inhibition, % at 5.9 µM; 320,000 tested, 0.16% active;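 active = inhibition above the mean of all tested compounds plus 3 SD, set per campaign, cut at about 14% in these data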;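 also: inhibitors block serine hydrolase probe labeling of LYPLA1 so polarization falls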
LYPLA2 inh = blocks human lysophospholipase 2, a PME1 counter-screen; O95372; recombinant LYPLA2, FP-Rh probe fluorescence polarization; inhibition, % at 5.9 µM; 320,000 tested, 0.38% active;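 active = inhibition above the screen-wide mean plus 3 SD, limit set per campaign, cut at about 26% in these data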
PME-1 inh = blocks human protein phosphatase methylesterase 1. Q9Y570. recombinant PME-1, FP-Rh probe fluorescence polarization. inhibition, % at 5.9 µM. 320,000 tested, 0.53% active. AID 2130;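 active = inhibition above the campaign mean of all compounds plus 3 SD, cut at about 26% in these data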;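 also: competitive labeling of PME-1 active site by serine hydrolase directed probe; inhibitors block probe labeling so polarization falls and inhibition rises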
GSTO1 counter = GSTO1 inhibition, counter-screen for RBBP9 inhibitors. P78417. recombinant GSTO1, activity-based probe fluorescence polarization. inhibition, % at 5.96 µM. 300,000 tested, 1.1% active. AID 1974;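 active = inhibition above the campaign mean inhibition plus 3 SD, cut at about 35% in these data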
Target sequence (P78417 whole entry, looked up): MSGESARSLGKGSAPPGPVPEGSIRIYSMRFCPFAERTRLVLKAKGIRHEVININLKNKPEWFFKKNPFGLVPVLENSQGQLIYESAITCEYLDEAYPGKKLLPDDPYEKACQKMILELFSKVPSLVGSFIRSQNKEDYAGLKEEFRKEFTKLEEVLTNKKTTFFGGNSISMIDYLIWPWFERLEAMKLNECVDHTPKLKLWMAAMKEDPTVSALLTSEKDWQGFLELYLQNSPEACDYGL
PAD4 inh = inhibitors of human PAD4. inhibition, % at 6.36 µM. 330,000 tested, 0.41% active. recombinant PAD4, RCA probe fluorescence polarization. Q9UM07;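 active = percent inhibition above a cutoff equal to the mean of all tested compounds plus 3 SD, cut at about 15% in these data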
Fam108B counter = Fam108B inhibition, counter-screen for RBBP9 inhibitors; recombinant Fam108B, FP-Rh probe fluorescence polarization; inhibition, % at 9.51 µM; 300,000 tested, 0.33% active;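 active = inhibition above the screen mean inhibition plus 3 SD, computed separately per campaign, cut at about 18% in these data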;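 also: inhibitors lower polarization as less probe binds the enzyme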
PAD4 confirm = PAD4 (human) inhibition, confirmed; recombinant PAD4, RCA probe fluorescence polarization; inhibition, % at 6.36 µM; shares compounds with PAD4 inh; 1,200 tested, 28% active;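 active = mean inhibition across replicates above the hit cutoff set by the earlier primary screen, cut at about 15% in these data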;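 also: inhibitors block active-site labeling by the probe so polarization falls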
Numbers stand for hits; i = inactive; nt = no result given.

SMILES	LYPLA1 inh	LYPLA2 inh	PME-1 inh	GSTO1 counter	PAD4 inh	Fam108B counter	PAD4 confirm
CC1CCC/C(=C\Nc2ccc(O)cc2)C1=O (configuration not stated)	i	i	i	37	28	i	i
COc1ccc(Nc2cc(C)c3cc([N+](=O)[O-])ccc3n2)cc1	i	i	i	i	i	i	nt
Fc1ccc(C2CC(c3ccco3)=Nc3ccccc3S2)cc1 (configuration not stated)	i	i	i	i	15	i	i
CCN(CC)CCN1C(=O)C(=O)/C(=C(/O)c2ccc(S(=O)(=O)N3CCOCC3)cc2)C1c1ccc(C)cc1 (configuration not stated)	i	i	i	i	i	i	nt
CCC(=O)c1c(NC(C)C)cc(C)oc1=O	i	i	i	i	i	i	nt
Cc1ccc(-c2csc(NC(=O)CSC3=NCCS3)n2)cc1	i	i	i	i	20	i	16
CC(C)c1ccc(O)c(N)c1	i	i	i	i	i	i	nt
CCN(Cc1ccc2c(c1)OCCO2)C(=O)CSc1nc(C)nc2sc(C)c(C)c12	i	i	i	nt	79	nt	i
O=C(O)c1ccc(NC(=O)c2ccccc2NC(=O)c2cccc(Br)c2)cc1	i	i	i	i	i	i	nt
CCOC(=O)NC1c2ccccc2Oc2ccccc21	i	i	i	i	i	i	nt
O=C(O)c1ccccc1NS(=O)(=O)c1cccc(-n2sc3ccccc3c2=O)c1	i	i	i	i	43	i	33
CC(NC(=O)Cc1ccccc1)c1ccccc1 (configuration not stated)	i	i	i	i	i	i	nt
COc1ccc(CC(=O)NCc2csc(-c3cccs3)n2)cc1OC	i	i	i	i	i	i	nt
CC(C)(C)OC(=O)C[C@H]1C/C=C\C[C@H](CC(=O)N(CCO)Cc2ccccc2)C(=O)N[C@@H](c2ccccc2)COC1=O	nt	nt	nt	nt	i	nt	nt
COc1ccccc1OCc1nc(-c2cccc([N+](=O)[O-])c2)no1	i	i	i	i	i	i	nt
CCOc1ccc(NC(=O)CSc2nncc(=O)n2N)cc1	i	i	i	i	15	i	i
CN1CCSc2ccc(C(=O)NCc3cccc(Br)c3)cc21	i	i	i	i	i	i	nt
COc1ccccc1N1C(=O)CC(Nc2ccc(N3CCOCC3)cc2)C1=O (configuration not stated)	i	i	i	i	24	i	i
CC(C)CCn1c(=O)c2ccccc2n2c(CN3CCCC3)nnc12	i	i	i	i	i	i	nt
CN1CCS/C1=C/C=C1/SC(=S)N(Cc2ccccc2)C1=O	i	i	i	i	49	i	i
Cc1ccc(C(NC(=O)Nc2ccccn2)C(Cl)(Cl)Cl)cc1F (configuration not stated)	i	i	i	i	26	i	i
Cc1ccc(S(=O)(=O)NC2=C(N3CCN(c4ccccc4F)CC3)C(=O)c3ccccc3C2=O)cc1	i	i	i	i	i	i	nt
COc1ccccc1N1CCN(c2ccc3cc(S(=O)(=O)N4CCCCC4)ccc3n2)CC1	i	i	i	i	i	i	nt
CCSc1nnc(NC(=O)C(C)C)s1	i	i	i	i	i	i	nt
CN(c1ccccc1)S(=O)(=O)c1ccc(NC(=O)c2ccccc2)cc1	i	i	i	i	i	i	nt
COc1ccc(/C=N/NC(=O)c2ccc(CN3C(=O)c4cccc5cccc3c45)cc2)cc1O	i	i	i	i	i	i	nt
CC(C)C(C(=O)NC1CCCC1)N(CC1CCCO1)C(=O)CNS(=O)(=O)c1ccccc1 (configuration not stated)	i	i	i	i	26	i	i
COc1ccc(C2C(C#N)=C(N)Oc3c2c(C)nn3-c2ccccc2)cc1Cn1nc(C)c([N+](=O)[O-])c1C (configuration not stated)	i	i	i	i	42	i	i
Cc1sc(NC(=O)CSC2=NCCS2)nc1-c1ccccc1	i	i	i	i	19	i	17
